Reference: PubChem BioAssay AID1345085 (National Center for Advancing Translational Sciences (NCATS), 2018)
Records with an inconclusive call do not appear. Activity calls are given as the source filed them. The call rests on the fitted dose curve; in most records, active means well fitted cell-killing curve with a large enough effect; inconclusive means small, poorly fitted or top-dose-only effect, or effect the other way; inactive means no such curve, though single readings can be large or run the other way.

System: Es-2
Test: Confirmatory qHTS for gynecologic anti-cancer compounds from libraries of approved drugs and bioactive compounds; further: nearly all actives have a fitted effect of over 55% in size
Details: gynecologic cancer cell panel viability, ATPlite luminescence, 48 h; series mostly up to 57.6 µM
In short: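 IC50 values derive from an ATPlite ATP-content luminescence assay following 48 h treatment at 37 C. Each compound ran as an 11-concentration, threefold series (57.5 uM to 0.977 nM); HEK 293T served as control line for selectivity index.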
Potency means the concentration at half of the fitted maximal effect.

Row | Structure (SMILES) | Potency
1 | CCN1CCN(C(=O)Cc2ccc(Nc3ncc(F)c(Nc4ccc(C(=O)Nc5ccccc5Cl)cc4)n3)cc2)CC1 | inactive
2 | C=C(C)[C@H]1Cc2c(ccc3c2O[C@@H]2COc4cc(OC)c(OC)cc4[C@@H]2C3=O)O1 | 0.685 µM (active)
3 | CCNC(=O)C[C@@H]1N=C(c2ccc(Cl)cc2)c2cc(OC)ccc2-n2c(C)nnc21 | 24.3 µM (active)
4 | O=C(O)Cc1ccccc1 | inactive
5 | C/C=C(/C)C(=O)O[C@H]1C(C)=C2[C@H]([C@@H]1OC(=O)CCCCCCC)[C@@](C)(OC(C)=O)C[C@H](OC(=O)CCC)[C@@]1(O)[C@H]2OC(=O)[C@@]1(C)O | 27.3 µM (active)
6 | CCC(=O)O[C@H]1CC[C@H]2[C@@H]3CCC4=CC(=O)CC[C@]4(C)[C@H]3CC[C@]12C | inactive
7 | C[C@]12CC[C@H]3[C@@H](CCC4=CC(=O)CC[C@@H]43)[C@@H]1CC[C@@H]2OC(=O)CCc1ccccc1 | inactive
8 | CCOc1ccccc1-n1c(C(C)N2CCN(C(=O)COc3ccc(Cl)cc3)CC2)nc2ccccc2c1=O (centres undefined) | 3.43 µM (active)
9 | C[C@H]1CCC/C=C/C2C[C@H](O)C[C@H]2[C@H](O)/C=C/C(=O)O1 (some centres undefined) | 0.485 µM (active)
